Assay results from PubChem BioAssay (Tox21).
Records with an inconclusive call do not appear. Some structures have more than one record in an assay (separate samples or runs), and their calls can disagree. Activity calls are given as the source filed them. Unless noted, calls follow the shape of the full dose curve.

Biological target: Peroxisome proliferator-activated receptor gamma (Homo sapiens) (UniProt P37231)
Assay: qHTS assay to identify small molecule antagonists of the peroxisome proliferator-activated receptor gamma (PPARg) signaling pathway (AID 743191); also: nearly all actives have a fitted effect of over 30% in size
Settings: HEK293H PPARg-UAS-bla, beta-lactamase ratio, antagonist, 17 h; series mostly up to 62.6 µM; ratio activity, negative = inhibition: at the top concentration
Summary of the method: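 Beta-lactamase reporter under UAS control in HEK293H PPARg-bla cells; compound treatment 17 h at 37C. Read-out: fluorescence intensity after 1 h room-temperature incubation with LiveBLAzer B/G FRET substrate.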
% is scaled to controls: 0 for no effect and ±100 for the full control effect.

Chain of Peroxisome proliferator-activated receptor gamma (Homo sapiens) (P37231 whole entry, looked up): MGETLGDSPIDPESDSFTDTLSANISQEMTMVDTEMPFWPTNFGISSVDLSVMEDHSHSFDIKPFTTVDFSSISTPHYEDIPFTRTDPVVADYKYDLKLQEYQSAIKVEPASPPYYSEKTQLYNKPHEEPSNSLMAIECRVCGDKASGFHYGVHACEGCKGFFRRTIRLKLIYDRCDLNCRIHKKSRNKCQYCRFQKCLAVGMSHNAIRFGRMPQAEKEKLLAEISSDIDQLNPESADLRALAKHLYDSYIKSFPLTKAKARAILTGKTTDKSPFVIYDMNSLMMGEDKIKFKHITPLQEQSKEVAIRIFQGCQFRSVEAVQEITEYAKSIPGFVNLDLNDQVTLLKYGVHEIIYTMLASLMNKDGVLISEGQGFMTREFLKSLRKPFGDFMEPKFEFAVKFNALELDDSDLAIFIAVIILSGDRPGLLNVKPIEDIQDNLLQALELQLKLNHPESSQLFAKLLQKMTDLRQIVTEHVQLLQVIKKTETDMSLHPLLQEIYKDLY

SMILES	ratio activity, negative = inhibition
COC(=O)[C@@H](N)CCCN/C(N)=N/[N+](=O)[O-]	16.2% (inactive)
CCNc1nc(Cl)nc(NC(C)(C)C)n1	-15.7% (inactive)
CCOC(=O)N(C)N=O	6.78% (inactive)
NCCOS(=O)(=O)O	0.149% (inactive)
Cc1ccc(-c2nc3ccc(C)cn3c2CC(=O)N(C)C)cc1	3.85% (inactive)
C[C@H](N)C(=O)c1ccccc1	4.45% [at 81.1 µM] (inactive)
C=CCN1CC[C@]23CCCC[C@H]2[C@H]1Cc1ccc(O)cc13	-7.41% (inactive)
COc1cccc(C=O)c1	1.03% (inactive)
CCN[C@H](C)Cc1cccc(C(F)(F)F)c1	-0.727% [at 81.1 µM] (inactive)
CCN(CCO)CCn1c(Cc2ccccc2)nc2c1c(=O)n(C)c(=O)n2C	2.25% (inactive)
CN(C)CCN(C)C	-10.2% (inactive)
CCCOC(=O)Cc1ccc(OCC(=O)N(CC)CC)c(OC)c1	3.93% (inactive)
O=CCCl	16.3% (inactive)
Cl/C=C/CCl	4.81% [at 81.1 µM] (inactive)
C=CCc1cc(OC)c2c(c1)OCO2	-0.696% [at 81.1 µM] (inactive)
COc1ccc(C=O)cc1O	0.524% [at 81.1 µM] (inactive)
CCOC(=O)C(SP(=S)(OC)OC)c1ccccc1 (stereo not drawn)	21.1% (inactive)
O=c1[nH]oc2c1CCNC2	4.21% (inactive)

Tested on: not listed separately
Assay: qHTS assay to identify small molecule antagonists of the peroxisome proliferator-activated receptor gamma (PPARg) signaling pathway - cell viability counter screen (AID 743194; active = well fitted cell-killing curve with a large enough effect in the repeat runs; also: nearly all actives have a fitted effect of over 55% in size)
Settings: PPARg-bla HEK293H viability, CellTiter-Glo luminescence, 17 h; Potency: co-treated with 50 nM rosiglitazone; series mostly up to 62.6 µM; activity change, negative = cytotoxicity: at the top concentration
Summary of the method: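 Viability was measured as CellTiter-Glo luminescence in GeneBLAzer PPARg UAS-bla HEK293H cells. These cells had been exposed 17 h at 37 C to compounds together with rosiglitazone at 50 nM final, with the beta-lactamase readout taken in the same wells.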

SMILES	activity change, negative = cytotoxicity
COC(=O)[C@@H](N)CCCN/C(N)=N/[N+](=O)[O-]	12.6% (inactive)
CCNc1nc(Cl)nc(NC(C)(C)C)n1	-19% (inactive)
CC(C)[N+](C)(CCC(C(N)=O)(c1ccccc1)c1ccccc1)C(C)C	13.7% [at 62.6 µM] (inactive)
CCOC(=O)N(C)N=O	5.9% (inactive)
CCOC(=O)CCl	15.2% (inactive)
NCCOS(=O)(=O)O	6.75% (inactive)
Cc1ccc(-c2nc3ccc(C)cn3c2CC(=O)N(C)C)cc1	-1.07% [at 62.6 µM] (inactive)
Cc1ccc2cc(C)ccc2c1	10.6% (inactive)
C[C@H](N)C(=O)c1ccccc1	-7.29% [at 81.1 µM] (inactive)
C=CCN1CC[C@]23CCCC[C@H]2[C@H]1Cc1ccc(O)cc13	0.751% [at 62.6 µM] (inactive)
N#CC(Br)(Br)C(N)=O	14.7% (inactive)
COc1cccc(C=O)c1	20% (inactive)
C#CC(C)(C)O	22.6% [at 81.1 µM] (inactive)
CCN[C@H](C)Cc1cccc(C(F)(F)F)c1	-1.26% [at 81.1 µM] (inactive)
CCOc1cc(OP(=S)(OC)OC)nc(CC)n1	15.1% (inactive)
Brc1c(Br)c(Br)c(Br)c(Br)c1Br	-21% [at 5.95 µM, co-treated with 50 nM rosiglitazone] (inactive)

SMILES	activity change, negative = cytotoxicity
CCN(CCO)CCn1c(Cc2ccccc2)nc2c1c(=O)n(C)c(=O)n2C	8.95% (inactive)
O=C(Cl)OCc1ccccc1	9.86% [at 81.1 µM, co-treated with 50 nM rosiglitazone] (inactive)
CN(C)CCN(C)C	2.87% (inactive)
O=C(CCl)NCO	18.1% (inactive)
CCCOC(=O)Cc1ccc(OCC(=O)N(CC)CC)c(OC)c1	0.319% (inactive)
CC[C@H](O)C(C[C@H](C)N(C)C)(c1ccccc1)c1ccccc1	-11% [at 81.1 µM] (inactive)
O=CCCl	-20.4% (inactive)
Cn1c(N)nc2c3cccnc3ccc21	0.026% (inactive)
Cl/C=C/CCl	-0.301% [at 81.1 µM, co-treated with 50 nM rosiglitazone] (inactive)
C=CCc1cc(OC)c2c(c1)OCO2	-16% [at 81.1 µM] (inactive)
COc1ccc(C=O)cc1O	1.38% [at 81.1 µM, co-treated with 50 nM rosiglitazone] (inactive)
Cc1ccc2c(c1)C1CN(C)CCC1N2 (stereo not drawn)	14.4% [at 29.1 µM, co-treated with 50 nM rosiglitazone] (inactive)
Oc1ccc2c3c1O[C@H]1[C@@H](O)C=C[C@H]4[C@@H](C2)NCC[C@@]341	2.66% [at 81.1 µM] (inactive)
CCOC(=O)C(SP(=S)(OC)OC)c1ccccc1 (stereo not drawn)	2.34% (inactive)
CC(C)[C@]12CC(=O)[C@H](C)[C@H]1C2	5.39% (inactive)
O=c1[nH]oc2c1CCNC2	-3.39% (inactive)

Tested on: not listed separately
Assay: qHTS assay for small molecule agonists of the antioxidant response element (ARE) signaling pathway (AID 743202; active = well fitted activation curve with a large enough effect in the signal ratio in the repeat runs, not every such curve was filed as active; the % refers to the signal ratio)
Settings: HepG2 ARE-bla reporter, beta-lactamase FRET, 16 h; series mostly up to 73.3 µM; activation: at the top concentration
Summary of the method: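 After 16 hours of compound treatment at 37 C, HepG2 cells with a stably integrated ARE-driven beta-lactamase reporter were loaded 2 hours at room temperature with LiveBLAzer B/G FRET substrate and fluorescence intensity measured.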

SMILES	activation	Potency
CCNc1nc(Cl)nc(NC(C)(C)C)n1	4.52% (inactive)	–
NCCOS(=O)(=O)O	-0.446% (inactive)	–
Cc1ccc(-c2nc3ccc(C)cn3c2CC(=O)N(C)C)cc1	1.27% (inactive)	–
C=CCN1CC[C@]23CCCC[C@H]2[C@H]1Cc1ccc(O)cc13	-5.76% (inactive)	–
COc1cccc(C=O)c1	-4.01% (inactive)	–
Cc1cc(OC(=O)N(C)C)nn1C(=O)N(C)C	-9.23% (inactive)	–
ClC1=C(Cl)C2(Cl)C(CBr)CC1(Cl)C2(Cl)Cl (stereo not drawn)	–	inactive
CN(C)CCN(C)C	-8.07% (inactive)	–
CCCOC(=O)Cc1ccc(OCC(=O)N(CC)CC)c(OC)c1	-0.413% (inactive)	–
Cn1c(N)nc2c3cccnc3ccc21	-18.2% (inactive)	–
Cl/C=C/CCl	0.696% [at 94.8 µM] (inactive)	–
C=CCc1cc(OC)c2c(c1)OCO2	-2.09% [at 94.8 µM] (inactive)	–
COc1ccc(C=O)cc1O	-0.308% [at 94.8 µM] (inactive)	–
Cc1ccc2c(c1)C1CN(C)CCC1N2 (stereo not drawn)	-9.31% [at 34.3 µM] (inactive)	–
CC(C)[C@]12CC(=O)[C@H](C)[C@H]1C2	1.55% (inactive)	–

Tested on: not listed separately
Assay: qHTS assay for small molecule agonists of the antioxidant response element (ARE) signaling pathway - cell viability counter screen (AID 743203); also: nearly all actives have a fitted effect of over 55% in size; also: potency is read from the fitted curve at half-maximal effect
Settings: ARE-bla HepG2 viability, CellTiter-Glo luminescence, 16 h; series mostly up to 73.3 µM; viability change, negative = cytotoxic: at the top concentration
Summary of the method: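 Viability counter screen: stably transfected ARE-bla HepG2 line, 16 hrs compound exposure at 37C/5% CO2, ATP-based CellTiter-Glo luminescence measured in the reporter wells.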

SMILES	viability change, negative = cytotoxic	Potency
COC(=O)[C@@H](N)CCCN/C(N)=N/[N+](=O)[O-]	2.14% (inactive)	–
CCNc1nc(Cl)nc(NC(C)(C)C)n1	9.62% (inactive)	–
CC(C)[N+](C)(CCC(C(N)=O)(c1ccccc1)c1ccccc1)C(C)C	-0.97% (inactive)	–
CCOC(=O)N(C)N=O	5.65% (inactive)	–
c1cncc([C@@H]2CCCCN2)c1	-7.54% (inactive)	–
CCOC(=O)CCl	6.35% (inactive)	–
NCCOS(=O)(=O)O	8.02% (inactive)	–
Cc1ccc(-c2nc3ccc(C)cn3c2CC(=O)N(C)C)cc1	-5.75% (inactive)	–
C[C@H](N)C(=O)c1ccccc1	0.134% [at 94.8 µM] (inactive)	–
C=CCN1CC[C@]23CCCC[C@H]2[C@H]1Cc1ccc(O)cc13	-1.15% (inactive)	–
N#CC(Br)(Br)C(N)=O	3.87% (inactive)	–
COc1cccc(C=O)c1	4.22% (inactive)	–
CCN[C@H](C)Cc1cccc(C(F)(F)F)c1	-0.233% (inactive)	–
CCOc1cc(OP(=S)(OC)OC)nc(CC)n1	8.64% (inactive)	–
CCN(CCO)CCn1c(Cc2ccccc2)nc2c1c(=O)n(C)c(=O)n2C	4.66% (inactive)	–
Cc1cc(OC(=O)N(C)C)nn1C(=O)N(C)C	3.81% (inactive)	–
O=C(Cl)OCc1ccccc1	-0.149% [at 94.8 µM] (inactive)	–
ClC1=C(Cl)C2(Cl)C(CBr)CC1(Cl)C2(Cl)Cl (stereo not drawn)	–	54.5 µM (active) and inactive
CN(C)CCN(C)C	-5.08% (inactive)	–
O=C(CCl)NCO	9.08% (inactive)	–
CCCOC(=O)Cc1ccc(OCC(=O)N(CC)CC)c(OC)c1	0.627% (inactive)	–
O=CCCl	7.34% (inactive)	–
Cn1c(N)nc2c3cccnc3ccc21	3.93% (inactive)	–
C=CCc1cc(OC)c2c(c1)OCO2	3.88% [at 94.8 µM] (inactive)	–
COc1ccc(C=O)cc1O	-0.361% [at 94.8 µM] (inactive)	–
Oc1ccc2c3c1O[C@H]1[C@@H](O)C=C[C@H]4[C@@H](C2)NCC[C@@]341	0.806% [at 94.8 µM] (inactive)	–
CCOC(=O)C(SP(=S)(OC)OC)c1ccccc1 (stereo not drawn)	0.342% (inactive)	–
O=c1[nH]oc2c1CCNC2	6.34% (inactive)	–
